An excerpt weighted towards active compounds, which were near 12% of everything screened.
BAZ2B block: blocks human BAZ2B; AlphaScreen BAZ2B-H3K14Ac peptide displacement; AID 504333; Potency, µM (highest dose often 114 µM), for inactives: at the top dose activity change, negative = inhibition, actives largely listed as inhibitors; Q9UIF8; actives 4.4% (n = 360,000); further: potency means the concentration at half of the fitted maximal effect; on the % scale 0 is the no-effect control and ±100 the full control effect; nearly all actives have a fitted effect of over 60% in size
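Protein-peptide AlphaScreen: BAZ2B 50 nM, b-H3K14Ac 50 nM, 1x PBS pH 7.4 + 0.01% Tween-20. Preincubation 30 min RT; cpd 30 min RT (top 110 uM); beads 20 min RT, light-protected.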
HP1b chromo inh: inhibitors of HP1-beta chromodomain binding to methylated histone tails; AID 540317; actives 0.56% (n = 390,000); Potency, µM (top dose mostly 114 µM), for the others: top-dose activity change, negative = inhibition, actives largely listed as inhibitors; AlphaScreen HP1-beta / biotin-H3K9me3 peptide binding; further: potency means the concentration at half of the fitted maximal effect; nearly all actives have a fitted effect of over 70% in size
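Compound inhibition of the preformed complex between 50 nM HP1-beta and 50 nM biotinylated H3K9me3 peptide was read by AlphaScreen. Buffer was PBS pH 7.4 with 0.01% Tween-20. Incubations ran 30 min at room temperature, with 10 ug/mL donor/acceptor beads.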
PI5P4K alpha inh: PI5P4K alpha (human) kinase inhibition. P48426. PI5P4Kalpha enzyme, ADP-Glo luminescence, 60 min; active compounds read low. max response, %. actives 1.2% (n = 330,000). AID 652105; active means max response of -50% or lower; inconclusive means between -30% and -50%; inactive means -30% or higher; further: value at the top dose of about 77 µM; on the % scale 0 is the no-effect control and ±100 the full control effect
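qHTS, 1536-well: enzyme/substrate mix, compound by pin tool, 5 microM ATP final; RT 60 min; ADP-Glo reagents 1 (45 min) then 2 (30 min); luminescence.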
PLK1 PBD inh: PLK1 (human) polo-box domain binding inhibition. P53350. Plk1 PBD binding of FITC phosphopeptide, fluorescence polarization. Potency, µM, inactives show max response, negative = inhibition, hits mostly inhibitors. actives 2.8% (n = 360,000). AID 720504; further: potency means the concentration at half of the fitted maximal effect; series mostly up to about 57 µM; on the % scale 0 is the no-effect control and ±100 the full control effect; nearly all actives have a fitted effect of over 65% in size
Target sequence (P53350 whole entry, looked up, the tested form may be a part): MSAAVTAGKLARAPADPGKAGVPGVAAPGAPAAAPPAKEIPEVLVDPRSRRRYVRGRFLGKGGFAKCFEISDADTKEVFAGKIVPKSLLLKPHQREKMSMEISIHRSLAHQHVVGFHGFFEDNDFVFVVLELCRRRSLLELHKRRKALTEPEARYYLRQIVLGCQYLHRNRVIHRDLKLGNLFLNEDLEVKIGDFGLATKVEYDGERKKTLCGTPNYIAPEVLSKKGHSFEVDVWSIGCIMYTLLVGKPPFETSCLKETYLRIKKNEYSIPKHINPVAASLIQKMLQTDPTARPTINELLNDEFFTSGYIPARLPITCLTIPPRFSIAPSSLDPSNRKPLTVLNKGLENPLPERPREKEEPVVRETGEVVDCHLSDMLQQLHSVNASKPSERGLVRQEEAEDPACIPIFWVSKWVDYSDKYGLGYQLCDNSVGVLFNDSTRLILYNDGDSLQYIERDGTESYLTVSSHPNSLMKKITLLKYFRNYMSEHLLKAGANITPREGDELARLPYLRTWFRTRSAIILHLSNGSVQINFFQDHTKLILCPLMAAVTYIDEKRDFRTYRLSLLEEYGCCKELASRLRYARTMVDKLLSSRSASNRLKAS
JMJD2A Tudor inh: JMJD2A Tudor domain (human) inhibition; O75164; AlphaScreen JMJD2A-Tudor / H3K4me3 peptide binding; Potency, µM (series often up to 114 µM), inactives show top-dose activity change, negative = inhibition, usual class: inhibitors; actives 4.4% (n = 390,000); further: potency means the concentration at half of the fitted maximal effect; on the % scale 0 is the no-effect control and ±100 the full control effect; nearly all actives have a fitted effect of over 50% in size
G9a inh: inhibitors of human histone lysine methyltransferase G9a | Q96KQ7 | G9a H3K9 monomethylation, AlphaScreen, 2 h | Potency, µM (series often up to 102 µM), without a hit: top-dose activity, negative = inhibition, hits mostly inhibitors | actives 8.8% (n = 350,000) | AID 504332; further: potency means the concentration at half of the fitted maximal effect; on the % scale 0 is the no-effect control and ±100 the full control effect; nearly all actives have a fitted effect of over 75% in size
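Using a bead-based AlphaScreen, monomethylated H3K9 product from 2 h room-temperature reactions (G9a 20 nM, peptide 500 nM, SAM 20 uM) was detected with 0.5 ug/mL rabbit anti-H3K9me1 antibody.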
* marks the source's active call; other numbers are inactive results; [ ] = dose if it differs, or a comment. Unless noted, the call rests on the fitted dose curve; in most records, active means well fitted curve in the direction sought with a large enough effect; inconclusive means small, poorly fitted or top-dose-only effect, or another doubt; inactive means no such curve, though single readings can be large; an effect the other way counts as inactive or inconclusive.

O=S1(=O)N=C(Nc2cccc(C(F)(F)F)c2)c2ccccc21 was read as BAZ2B block 0%, HP1b chromo inh 24%, JMJD2A Tudor inh 12% and G9a inh 0%[59 µM].
Screening c1cc2nc(C34CC5CC(CC(C5)C3)C4)[nH]c2cn1 returned BAZ2B block 50µM*, HP1b chromo inh inconclusive, PI5P4K alpha inh -9, PLK1 PBD inh -4%, JMJD2A Tudor inh 22µM* and G9a inh 14µM*.
`Cc1cc(/C=C2\SC(=S)NC2=O)c(C)n1-c1ccccc1` gave BAZ2B block inconclusive, HP1b chromo inh -20%, PI5P4K alpha inh -83*, PLK1 PBD inh inconclusive, JMJD2A Tudor inh 14µM* and G9a inh 45µM*.
Screening N#Cc1c(-c2ccco2)c2c([nH]c1=S)CCCC2 returned BAZ2B block 1%, HP1b chromo inh -22%, PI5P4K alpha inh -78*, PLK1 PBD inh 12µM*, JMJD2A Tudor inh 28µM* and G9a inh inconclusive.
`O=C(NCc1ccco1)c1ccccc1Br` gave BAZ2B block 12%, HP1b chromo inh -23%, PI5P4K alpha inh -3, PLK1 PBD inh 27µM*, JMJD2A Tudor inh 50µM* and G9a inh 9%[12.7 µM].
`COc1ccc(C)cc1S(=O)(=O)Nc1cccc(-c2ccc(N3CCCCCC3)nn2)c1` gave BAZ2B block -13%, HP1b chromo inh 4%, PI5P4K alpha inh -19, PLK1 PBD inh 17µM*, JMJD2A Tudor inh 16µM* and G9a inh 10%[0.501 µM].
CC1CCCCN1C(=O)COc1ccc(S(=O)(=O)N2CCCC2)cc1[N+](=O)[O-] (stereo not drawn) was read as BAZ2B block 5%, HP1b chromo inh 32%, PI5P4K alpha inh 0, PLK1 PBD inh -1%, JMJD2A Tudor inh 2% and G9a inh 6%[12.7 µM].
Screening Cc1cc(NC(=O)CCC(=O)N(CCC(C)C)C(C(=O)NCC2CCCO2)c2ccccc2C)no1 (stereo not drawn) returned BAZ2B block -5%, HP1b chromo inh 53%, PI5P4K alpha inh -9, PLK1 PBD inh -14%, JMJD2A Tudor inh -14% and G9a inh -10%.
O=C(N/N=C1\CC2CC=CC12)c1ccc(O)cc1 (stereo not drawn) was read as HP1b chromo inh 22%, PI5P4K alpha inh -24, PLK1 PBD inh -17%, JMJD2A Tudor inh -7% and G9a inh 13%.
COc1ccc(-c2nc(C)c(C(C)=O)n2O)cc1[N+](=O)[O-] was read as BAZ2B block -16%, HP1b chromo inh 37%, PI5P4K alpha inh 4, PLK1 PBD inh -14%, JMJD2A Tudor inh -26% and G9a inh 56µM*.
COc1ccc(OC)c(-c2nnc(SCC(=O)NC3CCCCC3)o2)c1 was read as BAZ2B block 4%, HP1b chromo inh 60%, PI5P4K alpha inh -2, PLK1 PBD inh -7%, JMJD2A Tudor inh -11% and G9a inh 45µM*.
`COCCn1c(=O)c(-c2ccccc2)nc2cnc(Oc3ccc(OC)cc3)nc21` gave G9a inh 10%[0.501 µM].
COc1ccc(NC(=S)Nc2cccc3cnccc23)cc1 was read as BAZ2B block -37%, HP1b chromo inh -19%, PI5P4K alpha inh 4, PLK1 PBD inh inconclusive, JMJD2A Tudor inh -33% and G9a inh 25µM*.
For C#CCOc1c(Cl)cc(/C=N/NC(N)=S)cc1OCC the results were BAZ2B block -4%, HP1b chromo inh 40%, PI5P4K alpha inh -2, PLK1 PBD inh -8%, JMJD2A Tudor inh -14% and G9a inh inconclusive.
Cc1ccc(NC(=O)CC2Oc3ccccc3NC2=O)c(C)c1 (stereo not drawn) was read as BAZ2B block 6%, HP1b chromo inh 41%, PI5P4K alpha inh 1, PLK1 PBD inh -9%, JMJD2A Tudor inh -10% and G9a inh inconclusive.
O=C(COc1ccc(Cl)cc1)Nc1ccc2nc(SCC(=O)N3CCCC3)sc2c1 was read as BAZ2B block -18%, HP1b chromo inh 18%, JMJD2A Tudor inh -15% and G9a inh -1%[59 µM].
COc1cc(CNC2CCCCCC2)cc(OC)c1OC was read as BAZ2B block inconclusive, HP1b chromo inh 24%, PLK1 PBD inh -6%, JMJD2A Tudor inh 10µM* and G9a inh 18µM*.
`O=C(Nc1ccc2c(c1)OCCO2)C(c1ccccc1)n1c(=O)c(-c2ccco2)nc2ccccc21` (stereo not drawn) gave PI5P4K alpha inh -25 and PLK1 PBD inh -14%.
Screening CCOC(=O)Sc1nc2ncncc2[nH]1 returned HP1b chromo inh inconclusive, PI5P4K alpha inh -17, PLK1 PBD inh -15% and JMJD2A Tudor inh 3.5µM*.
For COc1ccccc1/C=C/C(=O)NNC(=O)c1cc(C)oc1C the results were BAZ2B block -7%, HP1b chromo inh 22%, PI5P4K alpha inh 1, PLK1 PBD inh -14%, JMJD2A Tudor inh -17% and G9a inh -32%.
Screening CC(=O)C1=C(C)NC(SCc2cccc([N+](=O)[O-])c2)=C(C#N)C1c1ccco1 (stereo not drawn) returned BAZ2B block 40µM*, HP1b chromo inh -13%, PI5P4K alpha inh -2, PLK1 PBD inh -11% and JMJD2A Tudor inh inconclusive.
O=C(COC(=O)C1Cc2ccccc2CN1C(=O)c1ccccc1)Nc1ccc(SC(F)F)cc1 (stereo not drawn) was read as BAZ2B block -12%, HP1b chromo inh inconclusive, PI5P4K alpha inh -11, PLK1 PBD inh -5%, JMJD2A Tudor inh -32% and G9a inh 79µM*.
For CCS(=O)(=O)N1CC(=O)N(c2ccccc2C)C(C)(C(=O)NC2CCCCC2)C1 (stereo not drawn) the results were BAZ2B block 4%, HP1b chromo inh -9%, JMJD2A Tudor inh -10% and G9a inh 5%[59 µM].
Screening c1ccc(-c2cc(NCCN3CCCCC3)c3ccccc3n2)cc1 returned BAZ2B block -21%, HP1b chromo inh 21%, PI5P4K alpha inh 0, PLK1 PBD inh -13%, JMJD2A Tudor inh -14% and G9a inh 40µM*.
`Cc1ccc(S(=O)(=O)N/N=C/c2ccc(C#N)cc2)cc1` gave BAZ2B block -25%, HP1b chromo inh 18%, PI5P4K alpha inh -3, PLK1 PBD inh -6%, JMJD2A Tudor inh -17% and G9a inh 2.2µM*.
For CC(C)(C)C(=O)NCc1ccc(C(=O)CSc2nnc3n2CCCCC3)s1 the results were PI5P4K alpha inh 1 and PLK1 PBD inh 0%.
`COC(=O)[C@]1(C)N[C@H](c2ccc(-c3ccc(OC)cc3)cc2)[C@@H]2C(=O)N(C)C(=O)[C@@H]21` gave HP1b chromo inh 57%, PI5P4K alpha inh -2, PLK1 PBD inh -10% and JMJD2A Tudor inh -21%.

Compound activity from PubChem.
